# From PubChem BioAssay AID1851 (National Center for Advancing Translational Sciences (NCATS), 2009)
# The campaign covered roughly 16,000 compounds. About 2,600 (16%) were called active. Another 20% or so got no clear call; they are omitted. Only a sample is shown. Values without a mark were called inactive. Calls come from the whole dose curve; as a rule, active = well fitted curve in the direction sought with a large enough effect; inconclusive = small, poorly fitted or top-dose-only effect, or effect the other way; inactive = no such curve, though single readings can be large or run the other way.
# Molecular target: Cytochrome P450 2D6 (Homo sapiens) (UniProt P10635)
# Test: Cytochrome panel assay with activity outcomes
# Conditions: recombinant CYP, pro-luciferin dealkylation, luminescence, p450-cyp2d6; series mostly up to 57.1 µM; activity, negative = inhibition: at the top concentration
# % is set by controls: 0 for no effect and ±100 for the full control effect.
# Chain of Cytochrome P450 2D6 (Homo sapiens) (P10635 whole entry, looked up): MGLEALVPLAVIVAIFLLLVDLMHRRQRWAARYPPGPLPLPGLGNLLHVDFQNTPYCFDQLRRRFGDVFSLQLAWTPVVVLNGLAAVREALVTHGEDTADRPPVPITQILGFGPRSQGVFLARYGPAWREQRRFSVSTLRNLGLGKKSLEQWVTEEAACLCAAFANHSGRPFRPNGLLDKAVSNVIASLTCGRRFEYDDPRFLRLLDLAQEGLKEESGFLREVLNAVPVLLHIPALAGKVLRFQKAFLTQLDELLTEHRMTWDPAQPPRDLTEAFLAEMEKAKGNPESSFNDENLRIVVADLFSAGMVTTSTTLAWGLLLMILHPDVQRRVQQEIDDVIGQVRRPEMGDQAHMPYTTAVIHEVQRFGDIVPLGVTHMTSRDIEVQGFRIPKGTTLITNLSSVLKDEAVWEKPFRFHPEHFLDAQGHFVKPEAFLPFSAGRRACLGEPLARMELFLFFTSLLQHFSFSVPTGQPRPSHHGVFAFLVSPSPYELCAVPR
SMILES,"activity, negative = inhibition",AC50
COC(=O)c1nn(C23CC4CC(CC(C4)C2)C3)c2c1C(=O)N(c1ccc(F)cc1)C2=O,1.92% (inactive),
CCCn1nnc(NC(=O)Cc2ccccc2)n1,-9.5% (inactive),
COC(=O)c1cc(-c2ccccc2)sc1NC(=O)CN1C(=O)c2ccccc2C1=O,-10.5% (inactive),
Clc1cccc(Cl)c1CSc1nnc(/C=C/c2ccccc2)o1,,28.2 µM (active)
Cn1c(=O)c2[nH]c(CCCc3ccc([N+](=O)[O-])cc3)nc2n(C)c1=O,-15.3% [at 11.4 µM],
CC(C)(C)NC[C@@H](O)c1ccc(O)c(CO)n1,-1.17% [at 11.4 µM],
C[C@]12CC[C@H]3c4ccc(O)cc4CC[C@@H]3[C@H]1CC[C@@H]2OC(=O)CCC1CCCC1,1.36% [at 11.4 µM],
CN(C)CCCN1CCC2(CCC(C(C)(C)C)CC2)CC1,9.19% [at 11.4 µM],
Cc1ccc(C(=O)N2CCN(c3ccc(C(F)(F)F)cn3)CC2)cc1,-23.2% (inactive),
O=c1c2ccccc2c(-c2ccc(Br)cc2)nn1Cc1ccccc1,-19.5% (inactive),
CCc1ccc(OCC(=O)NC(=S)Nc2ccc(C)cc2C)c(Br)c1,3.53% (inactive),
COCCNc1cc(-c2ccccc2C(F)(F)F)ncn1,3.95% (inactive),
COc1cccc([C@@H]2Oc3ccc(OC)cc3/C(=N/O[C@@H](C)CN3CCCc4nc(C)c(C)cc43)[C@@H]2O)c1,,3.98 µM (active)
COc1ccc(C(=O)Nc2nc3c(s2)Cc2cc(OC)ccc2-3)cc1,-14.7% (inactive),
Cc1cccc(N2CCN(C(=O)CSCc3c(C)noc3C)CC2)c1C,-27.5% (inactive),
O=C1NC(c2ccc(Br)cc2)Nc2sc3c(c21)CCC3 (stereo not given),-19.6% (inactive),
O=C(Nc1nnc(-c2ccc(Cl)cc2)o1)Nc1ccccc1Cl,6% (inactive),
COc1ccc(C)cc1NC(=O)c1cc2cc3ccc(C)cc3nc2o1,7.98% (inactive),
CCSc1nnc(NC(=O)Cc2ccc(OC)c(OC)c2)s1,6.23% (inactive),
CCOc1ccc(C2=Nn3c(nnc3-c3ccco3)SC2)cc1,-6.18% (inactive),
Oc1ccc2ccccc2c1/C=C\c1ccc2c(Br)cc(Br)c(O)c2n1,-2.53% [at 11.4 µM],
Nc1ccc(S(=O)(=O)Nc2ccc(Cl)nn2)cc1,6.78% [at 25.6 µM],
O=C(O)Cc1cc2ccccc2nc1C(=O)O,18.6% (inactive),
Cc1nc(-c2cccc(NC(=O)c3cc4cc(Br)ccc4oc3=O)c2)cs1,26.4% (inactive),
CC(C)c1ccc(NC(=O)N(CCc2nc3ccccc3[nH]2)C2CCCC2)cc1,,2.51 µM (active)

SMILES,"activity, negative = inhibition",AC50
CS(=O)(=O)N1CCC[C@@]2(CCN(C(=O)Nc3ccccc3)C2)C1,-1.65% (inactive),
Clc1ccc(CC[C@H](Cn2ccnc2)Sc2c(Cl)cccc2Cl)cc1,,1.26 µM (active)
Cc1ccccc1S(=O)(=O)c1c(C)cc(-c2ccccc2)[nH]c1=O,-6.01% (inactive),
COc1ncc2nc(-c3cccs3)c(=O)n(C)c2n1,-1.28% (inactive),
CCOC(=O)c1sc(=S)n(-c2cccc(C(F)(F)F)c2)c1SC,11.7% (inactive),
CCn1c(=O)cc(OCC(=O)Nc2cccnc2)c2ccccc21,,6.31 µM (active)
CN(C)CCNCCN,8.7% [at 11.4 µM] (inactive),
Cc1ccc(C(=O)NNC(=O)CSc2nnc3c(n2)[nH]c2ccc(F)cc23)cc1,-8.95% (inactive),
S=C(Nc1ccccc1)Nc1ccc(OCc2ccccc2)cc1,-25.1% (inactive),
O=C(Nc1ccccc1)N1CCOCC1,-16.4% (inactive),
Cc1ccccc1/C=C1\OC(=O)c2ccccc21,,inactive
CN(C)C(=O)CSC1c2ccccc2C(=O)N1c1ccccc1 (stereo not given),2.05% (inactive),
Cc1ccc(/C=N/NC(=O)Cn2nccc2C)o1,-1.83% (inactive),
O=C(CN(c1ccccc1)S(=O)(=O)c1ccccc1)NCCSCc1ccco1,,15.8 µM (active)
O=C(Nc1ccccc1)N(Cc1ccccc1)CC(O)C(F)(F)F (stereo not given),-12.8% (inactive),
Cc1cc(=O)n2c3ccccc3n(CC(O)CN3CCCCC3)c2c1C#N (stereo not given),,8.91 µM (active)
COc1cccc2cc(C(=O)CC3(O)C(=O)N(Cc4ccccc4)c4ccccc43)c(=O)oc12 (stereo not given),-12.8% (inactive),
COc1ccccc1CN1CCC2(CC1)CCN(C(=O)c1cccn1C)CC2,,3.98 µM (active)
Cn1c(=O)c2c(nc(N3CCN(c4ccccn4)CC3)n2Cc2ccc(Cl)cc2Cl)n(C)c1=O,-15.4% (inactive),
Cc1nc2ncnn2c(C)c1CCC(=O)NCc1ccco1,-13% (inactive),
O=C(NC1CCCC1)c1cccnc1N1CCCCCC1,11.3% (inactive),
COc1ccc(CN2C(=O)CN(C3CCCCCC3)C(=O)C2c2ccc(OC)c(OC)c2)cc1 (stereo not given),-15.6% (inactive),
O=C(O)C[C@H](Cc1ccc2c(c1)OCO2)C(=O)O,-3.42% [at 11.4 µM],
Cc1noc(C)c1C(=O)N1CCC2(CCN(Cc3ccncc3)CC2)CC1,-9.53% (inactive),
COc1ccccc1NC(=O)C1=C(C)Nc2nc(-c3ccc(N(C)C)cc3)nn2C1c1ccncc1 (stereo not given),0.163% (inactive),
